The panel holds about 83,000 compounds, 20% with a hit somewhere; the sample as a whole holds those more often.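 Cells were grown in 96-well plates and exposed to the test compound at a single concentration for 48 hours; results are reported as percent growth, with values below 10 considered active.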 A number with no mark means an inactive call. Active and inactive are the calls of the source.
Assays:
Assay in all cases: NCI-60 one-dose screen, 48 h (100 = growth as untreated, 0 = no growth, -100 = all killed)
Details in all cases: 10 µM unless noted
[1] = system: NCI-H23 lung
[2] = system: NCI-H226 lung
[3] = system: NCI-H322M lung
[4] = system: HOP-62 NSCLC
[5] = system: NCI-H460 lung
[6] = system: HOP-92 NSCLC
[7] = system: NCI-H522 lung
[8] = system: A549/ATCC NSCLC
[9] = system: 786-0 renal
[10] = system: COLO 205 colon
[11] = system: DU-145 prostate
[12] = system: K-562 leukemia
[13] = system: MALME-3M melanoma
[14] = system: MDA-MB-231 breast
[15] = system: RXF 393 renal
[16] = system: SF-268 CNS
[17] = system: SF-295 CNS
[18] = system: SF-539 CNS
[19] = system: UACC-257 melanoma
[20] = system: M14 melanoma

Structure (SMILES)	growth [1]	growth [2]	growth [3]	growth [4]	growth [5]	growth [6]	growth [7]	growth [8]	growth [9]	growth [10]	growth [11]	growth [12]	growth [13]	growth [14]	growth [15]	growth [16]	growth [17]	growth [18]	growth [19]	growth [20]
Cc1cn2c(/C=C3/C(=O)Nc4c3ccc3ccccc43)c(C(F)(F)F)nc2s1	39.5%	53.5%	43.2%	27.2%	9.31% (active)	20.8%	5.27% (active)	20.1%	24.8%	-49.4% (active)	4.07% (active)	8.76% (active)	42.4%	38.1%	-19.3% (active)	43.5%	7.54% (active)	-5.73% (active)	54.4%	8.69% (active)
CC(C)C1=C[C@@]23CC[C@@H]4[C@](C)(CCC[C@@]4(C)C(=O)N4CCCNCC4)[C@H]2C[C@@H]1[C@H]1C(=O)CCC(=O)[C@H]13	96.4%	101%	106%	97.3%	104%	101%	91.5%	101%	104%	134%	114%	93.5%	99.9%	109%	104%	97.8%	93.7%	93.7%	106%	93%
COc1cc2c(cc1-c1c(C)noc1C)ncc1nc(C3CCOCC3)n([C@H](C)COC(F)F)c12	60.1%	55.2%	41.2%	35.2%	59.2%	36.9%	31.2%	36.2%	48%	31.6%	69.2%	30.5%	71.7%	46.3%	54.8%	65.5%	49.7%	33.6%	31.8%	46.2%
Cc1ccc2oc(=O)cc(C3c4ccc([nH]4)C(c4cc(=O)oc5ccc(C)cc45)c4ccc([nH]4)C(c4cc(=O)oc5ccc(C)cc45)c4ccc([nH]4)C(c4cc(=O)oc5ccc(C)cc45)c4ccc3[nH]4)c2c1 (stereo not given)	-53.2% (active)	-39.2% (active)	-10.2% (active)	-68.2% (active)	-66.4% (active)	-24.1% (active)	-63.5% (active)	-24.6% (active)	-58.9% (active)	-80.6% (active)	-46.3% (active)	-26% (active)	-35.1% (active)	-53.8% (active)	-87.3% (active)	-39.5% (active)	-78.2% (active)	-75.1% (active)	-67.7% (active)	-71.9% (active)
O=C(N=Nc1c(O)[nH]c2ccccc12)c1cc(-c2ccccc2)on1	95.8%	96.8%	111%	102%	102%	96.2%	90.7%	107%	104%	122%	113%	104%	100%	93.1%	118%	101%	98.2%	97.4%	106%	104%
COc1cc(-c2nc3ccccc3[nH]2)ccc1OCc1nnc(-c2ccc(CC(C)C)cc2)o1	91.1%	87.7%	93.8%	93.4%	98.8%	79.7%	93.5%	84.2%	93.7%	101%	94%	76%	89.9%	93.4%	71.2%	99.9%	99.3%	105%	104%	98.3%
Cc1ccc(/C=C2\SC(=S)N(CC(=O)NCCCN3CCOCC3)C2=O)cc1	99.6%	91%	104%	103%	103%	91.5%	90.5%	102%	104%	111%	104%	89.6%	95.1%	91.9%	101%	96.5%	91.1%	93.7%	101%	102%
C=C(C)[C@@H]1CC[C@]2(C(N)=O)CC[C@]3(C)[C@H](CC[C@@H]4[C@@]5(C)C/C(=C/c6ccco6)C(=O)C(C)(C)[C@@H]5CC[C@]43C)[C@@H]12	98%	95.8%	98.9%	98.5%	96%	103%	78.8%	86.6%	95.3%	113%	92.6%	80.1%	87%	94.5%	94.2%	90.9%	90.2%	98.6%	97.8%	85.1%

From PubChem BioAssay (NCI)
